According to PubChem BioAssay AID493200 (National Center for Advancing Translational Sciences (NCATS), 2011):
Records with an inconclusive call do not appear. Values without a mark were called inactive. Calls of active or inactive are those of the source. Calls follow the shape of the dose curve; as a rule, active = well fitted activation curve with a large enough effect; inconclusive = small, poorly fitted or top-dose-only effect; inactive = no such curve, though single readings can be large or run the other way.
Potency is read from the fitted curve at half-maximal effect.

Assay: qHTS Assay for Rab9 Promoter Activators: Initial hit validation from the primary screen; as to activation: % of control where 0% means no effect
Conditions: Huh7 Rab9 promoter luciferase reporter, 24 h; series mostly up to 46.1 µM; activation: at the top concentration
Summary of the method: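 Huh7 cells stably carrying a Rab9 promoter–luciferase construct, plated in reduced-serum medium with 10% FBS, rested 2 h, then exposed to compounds in DMSO for 24 h at 37C. Luminescence read 10 min after adding Amplite luciferase reagent.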
With `COc1ccc(NC(=O)CN(C)C(=O)c2ccc(=O)[nH]c2)cc1` the “activation” value was 1.74%. With `CCOC(=O)CSc1nc2cc(C)ccc2cc1C#N` the Potency was 0.996 µM (active). With `O=C(CSc1nnc(-c2ccccn2)o1)Nc1ccccc1F` the Potency was 1.12 µM (active). With `CCC(=O)NC(=S)Nc1ccc(N2CCOCC2)cc1` the Potency was 39.7 µM (active). With `CC(Sc1ncnc2c1cnn2-c1ccccc1)C(=O)Nc1ccc(N2CCOCC2)cc1` (stereo not drawn) the “activation” value was 8.63%. With `COc1cccc(CNC(=O)CN(c2cc(C)cc(C)c2)S(=O)(=O)c2c(C)noc2C)c1` the “activation” value was -7.14%. For `COc1ccc(C)cc1N(C(=O)CNC(=O)c1ccco1)C(C(=O)NC1CCCC1)c1cccnc1` (stereo not drawn), the “activation” value was -0.431%. For `O=C(NC1CCCC1)C(c1ccc(F)cc1)N(C(=O)c1csnn1)c1ccccc1` (stereo not drawn), the “activation” value was 5.07%. For `O=C(O)CSc1nnc(-c2ccncc2)n1CCc1ccccc1`, the “activation” value was 6.2%. For `CCCN(CCC)CCCNC(=O)c1cc2cc3ccc(Cl)cc3nc2o1`, the “activation” value was -13%. For `Nc1nc(SCCO)[nH]c(=O)c1NC(=O)c1ccco1`, the “activation” value was 6.14%. In the case of `CCCOP(=O)(c1ccc(N(C)C)cc1)C(O)c1cccnc1` (stereo not drawn), the “activation” value was -2.9%. For `COc1ccc([N+](=O)[O-])cc1COc1ccc2c(-c3ccccc3)cc(=O)oc2c1`, the “activation” value was 2.92%. With `O=C(C1COc2ccccc2O1)N1CCN(S(=O)(=O)c2ccccc2)CC1` (stereo not drawn) the “activation” value was -3.72%. In the case of `CC1CC(C)CN(CC(=O)N2CCOCC2)C1` (stereo not drawn), the “activation” value was -1.53%. With `Cn1c(SCc2ccccc2)nnc1-c1cnccn1` the Potency was 14.1 µM (active). With `COc1ccc(S(=O)(=O)N2CCCC(C(=O)NCc3ccncc3)C2)cc1Cl` (stereo not drawn) the “activation” value was -11.2%. In the case of `CC(=O)Nc1nnc(SCC(=O)NCCOc2ccccc2)s1`, the “activation” value was -3.72%.
